Test results reported in PubChem BioAssay (NCATS).
Activity calls are given as the source filed them. No rule for the calls is given here.

Columns and labels:
[1] = Immunotoxin (HA22) sensitization/mitigation study. Vehicle arm (PBS) (AID 1159510)
[2] = Immunotoxin (SS1P) sensitization/mitigation study. Vehicle arm (DMEM) (AID 1159513)
Potency is read from the fitted curve at half-maximal effect.

SMILES | Potency [1] | Potency [2]
CC(C)(C)c1cc(C(=O)O)c(NC(=O)Nc2ccc3[nH]ncc3c2)s1 | inactive | inactive
O=C(C1CC1)N1CC[C@@H](Cn2c(-c3ccc(-c4ccc5occc5c4)cc3)nc3cnccc32)C1 | 20.9 µM (active) | 16.6 µM (active)
Cc1cc(SCc2sc(-c3ccc(C(F)(F)F)cc3)nc2C)ccc1OCC(=O)O | inactive | inactive
COc1ccccc1-c1cccc(-c2c(O)c3cc(C#N)c(Cl)cc3[nH]c2=O)c1 | inactive | inactive
C[C@@H](O[C@H]1OCCN(Cc2n[nH]c(=O)[nH]2)[C@@H]1c1ccc(F)cc1)c1cc(C(F)(F)F)cc(C(F)(F)F)c1 | 14.8 µM (active) | 18.7 µM (active)
Cc1ccc(F)c(NC(=O)Nc2ccc(-c3cccc4[nH]nc(N)c34)cc2)c1 | 5.26 µM (active) | 13.2 µM (active)
CC(C)C[C@H](NC(=O)CNC(=O)c1cc(Cl)ccc1Cl)B(O)O | 0.0187 µM (active) | 0.118 µM (active)
COc1cc(=C2C=c3ccccc3=N2)[nH]c1=Cc1[nH]c(C)cc1C | 0.187 µM (active) | 6.62 µM (active)
C=C1C(=CC=C2CCC[C@]3(C)[C@@H]([C@H](C)C=C[C@H](C)C(C)C)CC[C@@H]23)C[C@@H](O)C[C@@H]1O | 20.9 µM (active) | inactive
CCOC(=O)C(C)Oc1cccc2c(=O)n(CC(=O)Nc3ccc4c(c3)OCCO4)ccc12 (stereo not drawn) | inactive | inactive
O=C(O)CCC1CCC(c2cc(F)ccc2F)(S(=O)(=O)c2ccc(Cl)cc2)CC1 (stereo not drawn) | inactive | inactive
O=C(O)[C@H](Cc1c[nH]c2ccccc12)N1C(=O)c2ccccc2C1=O | inactive | inactive
COc1cccc2c1CCCC2CCCN1CCN(C2CCCCC2)CC1 (stereo not drawn) | 16.6 µM (active) | 7.43 µM (active)
NC(CO)(CO)CCc1ccc(Sc2cccc(OCc3ccccc3)c2)cc1Cl | 23.5 µM (active) | –
CCOc1cc(C=C2C(=O)N(c3ccccc3)N=C2C)cc(Cl)c1OCC(=O)OC | 18.7 µM (active) | inactive
CN1CCN(CCOc2cc(OC3CCOCC3)c3c(Nc4c(Cl)ccc5c4OCO5)ncnc3c2)CC1 | 20.9 µM (active) | –
Cc1[nH]nc2ccc(-c3cncc(OC[C@@H](N)Cc4ccccc4)c3)cc12 | 1.18 µM (active) | 1.32 µM (active)

SMILES | Potency [1] | Potency [2]
COc1cc2c(cc1OC)CN(CCc1ccc(NC(=O)c3cccc4c(=O)c5cccc(OC)c5[nH]c34)cc1)CC2 | 18.7 µM (active) | inactive
O=C(C=Cc1c(C(=O)O)[nH]c2cc(Cl)cc(Cl)c12)Nc1ccccc1 | inactive | inactive
Clc1ccc2ncc(-c3cccc(NC4CNC4)n3)n2c1 | 20.9 µM (active) | –
COc1ccccc1[C@H](c1cccc2ccccc12)[C@@](C)(C#N)C(=O)N1CCC(c2cccc(C(F)(F)F)c2)CC1 | inactive | –
Cc1cc2c(F)c(Oc3ncnn4cc(OC[C@@H](C)O)c(C)c34)ccc2[nH]1 | 14.8 µM (active) | 14.8 µM (active)
COc1ccc(C=Cc2cc(OC)c(OC)c(OC)c2)cc1O | inactive | 0.0019 µM (active)
CC1=C[C@@H]2[C@@H]([C@@H](O)C[C@@]3(C)[C@H]2C[C@@H](C)[C@]3(O)C(=O)CO)[C@@]2(C)Cc3cnn(-c4ccccc4)c3C=C12 | 1.66 µM (active) | 23.5 µM (active)
OC[C@H]1O[C@@H](n2cnc3c2NC=NC[C@@H]3O)C[C@H]1O | inactive | inactive
N#Cc1ccc(COC[C@H]2O[C@@H](n3c(NCc4ccc(Cl)c(Cl)c4)nc4c(N)ncnc43)[C@@H](O)[C@@H]2O)cc1 | 23.5 µM (active) | –
Cn1c(=O)c(F)c(Nc2ccc(I)cc2F)c2c(=O)n(C[C@@H](O)CO)cnc21 | 23.5 µM (active) | –
Cc1cn(-c2cc(NC(=O)c3ccc(C)c(Nc4nccc(-c5cccnc5)n4)c3)cc(C(F)(F)F)c2)cn1 | 14.8 µM (active) | 26.4 µM (active)
CN(C)CCCNC(=O)c1ccc(-c2cc(O)c3ncccc3c2)cc1 | 16.6 µM (active) | –
CN(C)C1CCN(C(=O)c2ccc(NC(=O)Nc3nc(N4CCOCC4)nc(N4CCOCC4)n3)cc2)CC1 | 0.166 µM (active) | –
O=c1[nH]c(-c2ccc(C(F)(F)F)cc2)nc2c1CSCC2 | inactive | inactive
CCC=CC[C@H]1C(=O)CC[C@@H]1CC(=O)OC | inactive | inactive
Cc1ccc(C(=O)Nc2cccc(C(F)(F)F)c2)cc1-c1ccc2nc(NCCN3CCOCC3)ncc2c1 | 14.8 µM (active) | 13.2 µM (active)
